Laboratory results: PubChem BioAssay AID1159580 (chemical genetic matrix, 2015)
Several values for one entry are separate records, joined by “and”; a condition that tells them apart may be missing. Identical values can stand only once. The whole screen tested about 5,500 compounds, of which about 2,000 (36%) were called active. Not shown: some 18% with an inconclusive outcome. Cut-off read from the data, not from the text of the source: active = normalized growth mostly below about 0.91 (no sharp cut-off); inconclusive = no clear call, values can overlap the other calls; inactive = mostly above about 0.92. The list shows a part of the results.

Assay: chemical genetic growth profiling, strain panel (AID 1159580);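 note: tested at 20 µM; growth read once vehicle control cultures reached saturation at 30 °C; 1 = growth at the plate median or of vehicle wells; lower values mean less growth of the strain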
Conditions: S. cerevisiae deletion strains, growth OD

Measured: normalized growth

Fc1cccc(Cl)c1CSc1nncn1-c1ccc(OCc2ccccc2)cc1
inactive: locus YAL013W, strain DEP1, stronger effect = lower value 0.976 | locus YAR019C, strain CDC15, stronger effect = lower value 0.991 | locus YBL105C, strain PKC1, stronger effect = lower value 1.01 | locus YBR135W, strain CKS1, stronger effect = lower value 1 | locus YBR136W, strain MEC1, stronger effect = lower value 1 | locus YBR160W, strain CDC28, stronger effect = lower value 1.01 | locus YBR229C, strain ROT2, stronger effect = lower value 0.991 | locus YCL061C, strain MRC1, stronger effect = lower value 0.968 | locus YDL017W, strain CDC7, stronger effect = lower value 1.01 | locus YDL028C, strain MPS1, stronger effect = lower value 1 | locus YDL101C, strain DUN1, stronger effect = lower value 0.997 and 0.986 | locus YDL108W, strain KIN28, stronger effect = lower value 1 | locus YDL132W, strain cdc53, stronger effect = lower value 0.994 | locus YDL214C, strain PRR2, stronger effect = lower value 0.97 | locus YDR052C, strain DBF4, stronger effect = lower value 0.996 | locus YDR054C, strain cdc34, stronger effect = lower value 1.01 | locus YDR150W, strain NUM1, stronger effect = lower value 0.909 | locus YDR226W, strain ADK1, stronger effect = lower value 0.999 | locus YDR477W, strain SNF1, stronger effect = lower value 0.983 | locus YEL061C, strain CIN8, stronger effect = lower value 0.956 | locus YER123W, strain YCK3, stronger effect = lower value 0.958 | locus YER133W, strain GLC7, stronger effect = lower value 0.974 | locus YFL009W, strain cdc4, stronger effect = lower value 1.01 | locus YFL029C, strain CAK1, stronger effect = lower value 1 | locus YFR003C, strain YPI1, stronger effect = lower value 1.01 | locus YFR019W, strain FAB1, stronger effect = lower value 0.955 | locus YFR028C, strain CDC14, stronger effect = lower value 0.997 | locus YGR040W, strain KSS1, stronger effect = lower value 0.979 | locus YGR052W, strain FMP48, stronger effect = lower value 1.05 | locus YGR078C, strain PAC10, stronger effect = lower value 0.984 | locus YGR092W, strain DBF2, stronger effect = lower value 0.988 | locus YHR030C, strain SLT2, stronger effect = lower value 0.811 and 1.12 | locus YHR079C, strain IRE1, stronger effect = lower value 1.03 | locus YHR082C, strain KSP1, stronger effect = lower value 1.24 | locus YHR087W, strain rtc3, stronger effect = lower value 0.983 | locus YHR205W, strain SCH9, stronger effect = lower value 0.955 | locus YIL147C, strain SLN1, stronger effect = lower value 1 | locus YJL095W, strain BCK1, stronger effect = lower value 1.04 | locus YJL128C, strain PBS2, stronger effect = lower value 1.01 | locus YJL157C, strain FAR1, stronger effect = lower value 0.969 | locus YJR016C, strain ILV3, stronger effect = lower value 0.997 | locus YJR043C, strain POL32, stronger effect = lower value 0.98 | locus YJR066W, strain TOR1 (second series), stronger effect = lower value 0.967 | locus YJR066W, strain TOR1, stronger effect = lower value 1.23 | locus YJR075W, strain HOC1, stronger effect = lower value 0.988 | locus YKL048C, strain ELM1, stronger effect = lower value 0.977 | locus YKL067W, strain YNK1, stronger effect = lower value 0.999 | locus YKL101W, strain HSL1, stronger effect = lower value 0.989 | locus YKL190W, strain CNB1, stronger effect = lower value 0.985 | locus YKL193C, strain SDS22, stronger effect = lower value 0.996 | locus YKL203C, strain TOR2, stronger effect = lower value 1.06 | locus YLR039C, strain RIC1, stronger effect = lower value 0.792 | locus YLR058C, strain SHM2 (second series), stronger effect = lower value 0.991 | locus YLR085C, strain ARP6, stronger effect = lower value 0.831 | locus YLR113W, strain HOG1, stronger effect = lower value 1.01 | locus YLR133W, strain CKI1, stronger effect = lower value 0.949 | locus YLR262C, strain YPT6, stronger effect = lower value 0.838 | locus YLR403W, strain SFP1, stronger effect = lower value 0.965 | locus YML070W, strain DAK1, stronger effect = lower value 0.958 | locus YML094W, strain GIM5, stronger effect = lower value 0.948 | locus YMR001C, strain CDC5, stronger effect = lower value 1 | locus YMR205C, strain PFK2 (second series), stronger effect = lower value 0.965 | locus YMR219W, strain ESC1, stronger effect = lower value 0.985 | locus YMR263W, strain SAP30, stronger effect = lower value 0.963 | locus YMR277W, strain FCP1, stronger effect = lower value 0.988 | locus YNL006W, strain LST8, stronger effect = lower value 0.994 | locus YNL020C, strain ARK1, stronger effect = lower value 0.963 | locus YNL153C, strain GIM3, stronger effect = lower value 0.977 | locus YNL161W, strain CBK1, stronger effect = lower value 0.973 | locus YNL183C, strain NPR1, stronger effect = lower value 0.98 | locus YNL207W, strain RIO2, stronger effect = lower value 1 | locus YNL222W, strain SSU72, stronger effect = lower value 0.995 | locus YNL298W, strain CLA4 (second series), stronger effect = lower value 0.929 | locus YNL307C, strain MCK1 (second series), stronger effect = lower value 0.963 | locus YNL322C, strain KRE1, stronger effect = lower value 0.988 | locus YNR030W, strain Alg12, stronger effect = lower value 0.964 | locus YOL078W, strain AVO1, stronger effect = lower value 0.977 | locus YOL136C, strain PFK27, stronger effect = lower value 0.952 | locus YOR061W, strain CKA2, stronger effect = lower value 0.982 | locus YOR119C, strain RIO1, stronger effect = lower value 1.04 | locus YOR231W, strain MKK1, stronger effect = lower value 1.05 | locus YOR329C, strain SCD5, stronger effect = lower value 1 | locus YPL031C, strain PHO85, stronger effect = lower value 0.986 | locus YPL055C, strain LGE1, stronger effect = lower value 0.847 | locus YPL153C, strain RAD53, stronger effect = lower value 0.992 | locus YPL204W, strain HRR25, stronger effect = lower value 0.973 | locus YPL209C, strain IPL1, stronger effect = lower value 0.994 | locus YPL241C, strain CIN2, stronger effect = lower value 0.949 | locus YPL256C, strain CLN2, stronger effect = lower value 0.983 | locus YPR025C, strain CCL1, stronger effect = lower value 1.01 | locus YPR106W, strain ISR1, stronger effect = lower value 0.987 | locus YPR111W, strain DBF20, stronger effect = lower value 0.986 | locus YPR135W, strain CTF4, stronger effect = lower value 0.832 | strain NNK1, stronger effect = lower value 0.984 | strain TSCII, stronger effect = lower value 0.986
